# Source: PubChem BioAssay AID602141 (Sanford-Burnham Center for Chemical Genomics, 2011)
# Among all 360,000 compounds or so, about 1,300 (0.36%) were called active. The sample as a whole holds a higher share of actives than the screen did. Values without a mark were called inactive.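 The calls were made as follows: active = corrected activity change at or below -50% at 5 µM; inactive = the rest.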
# Assay: KKLEB cell viability reduction – uHTS, fluorescence assay plates, cytotoxicity control for CF NF-kB inhibitor project, primary screen (AID 602141)
# Details: KKLEB CF airway cells viability, ATPlite luminescence, overnight; at 5 µM; stronger effect = lower value; cells stimulated with P. aeruginosa culture filtrate
row,SMILES,activity change (cytotoxicity)
1,CC(Oc1ccc(F)cc1F)C(=O)/C=C/N(C)C (stereo not given),4.1%
2,COc1ccc(C(CCN(Cc2ccc(OC)c(OC)c2)C(=O)CCl)c2ccccc2)cc1 (stereo not given),-76.9% (active)
3,CC(=O)c1cc(NC(=O)c2ccccc2)c(=O)oc1/C=C/N(C)C,-6.9%
4,CN1c2ccc(C=O)c3c(C=O)ccc(c23)N(C)C1(C)C,-67.5% (active)
5,C[C@@H]1CN([C@H](C)CO)C(=O)c2cc(NC(=O)NC3CCCCC3)ccc2O[C@H]1CN(C)S(C)(=O)=O,2.2%
6,CCN1CCC(O)(/C=C/c2ccc(C)cc2)C(C(=O)/C=C/c2ccc(C)cc2)C1 (stereo not given),-73.7% (active)
7,CCCSc1nc2sc3c(c2c(=O)n1-c1ccc(OC)cc1)CCN(C)C3,6.6%
8,Cc1ccc2nc(-c3ccco3)c(Cc3cccc(Cl)c3)n2c1,6.4%
9,COCCCNC(=O)C1CC(=O)N(CCc2ccc(F)cc2)C1 (stereo not given),1.6%
10,CC(C)c1ccc(/C=C2\NC(=O)NC2=O)cc1,11.8%
11,CC(=O)N(CN1C(=O)C2CC=CCC2C1=O)c1cccc(Cl)c1 (stereo not given),8.7%
12,CCCSc1nsc(N)n1,-4.9%
13,COc1c(C=O)c(CCN(C)C(=O)c2ccc(F)cc2)cc2c1OCO2,-9%
14,c1ccc(CSc2ncnc3c2sc2nc(N4CCOCC4)c4c(c23)CCCC4)cc1,-51% (active)
15,O=C(NCC1CCCO1)c1ccccc1-c1nc(-c2ccccc2Cl)no1 (stereo not given),-12.9%
16,COc1ccc([C@H]2CC(=O)C=C(/C=C/c3ccccc3)C2)cc1,9.7%
17,COCCN(C(=S)Nc1ccccc1OC)C1CCN(C(C)C)CC1,-3.5%
18,C=C(C)C(=O)O[C@H]1C/C(C)=C\C(=O)/C=C(\C)[C@H](O)[C@@H]2OC(=O)C(=C)[C@@H]21,-78.6% (active)
19,Cc1ccc2c(c1)N(C(=O)CCC(=O)N1CCc3ccccc3C1)CCO2,-2.8%
20,COc1ccc(CCNC(=O)CN(c2ccccc2)S(C)(=O)=O)cc1OC,8.4%
21,CC(C)CCOc1ccc(C(=O)C[N+]2(C)CCOCC2)cc1,1.8%
22,CCOc1ccc(NC(=S)NC(=O)/C=C/c2ccc(OC)cc2)c([N+](=O)[O-])c1,-50.2% (active)
23,CCn1cc(NC(=O)Nc2ccc(OC)c(OC)c2)c(C(N)=O)n1,-3.5%

row,SMILES,activity change (cytotoxicity)
1,CC(CN1CCCCC1)OC(=O)c1ccccc1Cl (stereo not given),0.5%
2,CCOC(=O)C1(Cc2cccc(OC)c2)CCN(Cc2csc(C(C)=O)c2)CC1,-6%
3,Cc1c(NC(=O)Nc2cccc([N+](=O)[O-])c2)c(=O)n(-c2ccccc2)n1C,0%
4,COc1ccc(-c2c(C#Cc3ccsc3)c3cc(-c4ccc(CN5CCOCC5)cc4)ccc3n2C)cc1,-4.5%
5,NC(c1ccccc1)c1csc(NC(=O)Nc2cccc(C(F)(F)F)c2)n1 (stereo not given),-17.2%
6,CC(=O)NCCn1c(SCC(=O)Nc2ccc(C)cc2)nc2ccccc2c1=O,4.4%
7,O=C(O)CC12CC3CC(C1)CC(n1ncc(NCc4ccc(F)cc4)c(Cl)c1=O)(C3)C2,-4.6%
8,Cc1cccc(C)c1NC1=NC(=S)N(c2ccc(N(C)C)cc2)C1(C)C,-3.7%
9,O=C(c1ccc2c(c1)OCO2)N1CCNc2ccccc2C1,4.7%
10,COc1ccc(C(C(=O)NC2CCCCC2)N(C(=O)CCl)c2ccccc2Cl)cc1 (stereo not given),4.1%
11,CCOC(=O)c1cnc(COc2ccccc2Cl)[nH]c1=O,4.6%
12,CC(=O)c1ccc(NC(=O)C(C)N(C)CC(=O)Nc2ccccc2Cl)cc1 (stereo not given),-7%
13,CC(C)CCn1c(=O)c2c(nc3n2CCCN3Cc2ccccc2)n(C)c1=O,-20.8%
14,COc1cc(NS(=O)(=O)c2ccc(NC(=S)NC(=O)c3ccc(Br)cc3)cc2)ncn1,1%
15,COc1cc(NC(=O)c2ccccc2NS(=O)(=O)c2ccc(Cl)s2)cc(OC)c1,-57.2% (active)
16,O=C(COC(=O)/C(=C/c1cccs1)c1cccs1)NCc1ccccc1Cl,4.5%
17,O=S(=O)(O)CCN1CCOCC1,-2.1%
18,CC(=O)Nc1cccc(-c2cc(NC=O)c3ncc(-c4ccc(F)c(Cl)c4)n3c2)c1,0.8%
19,CCOc1ccc(NC(=O)COC(=O)C2CCC(=O)N2)c([N+](=O)[O-])c1 (stereo not given),-7.5%
20,COC(=O)/C=C\C(=O)Nc1cccc([N+](=O)[O-])c1,-64.1% (active)
21,CSc1nnc(NC(=O)c2nc(S(=O)(=O)Cc3ccc(C)cc3)ncc2Cl)s1,-74.7% (active)
22,O=C(Nc1nnc(Cc2ccc(Cl)cc2)s1)c1cccnc1,-6%
23,CCOC(=O)NC(=O)C(=CNc1cccc(OC)c1)C(=O)NC(=O)OCC,17.8%

row,SMILES,activity change (cytotoxicity)
1,COc1ccc(/C=C/C(=O)NC(=S)N2CCCC(C(N)=O)C2)cc1 (stereo not given),-10.3%
2,CC1(C(=O)O)CCC(C(=O)Nc2ccc(Cl)c(Cl)c2)C1(C)C (stereo not given),3.1%
3,O=C(CC1CCCCC1)Nc1c2c(nn1-c1ccc(F)cc1)CS(=O)(=O)C2,-3.9%
4,Clc1ccc(-c2cc(-c3ccccn3)on2)c(Cl)c1,-62.1% (active)
5,O=C(Nc1cccc([N+](=O)[O-])c1)N1CCc2ccccc2C1,-12.4%
6,Cc1c(CCO)c(=O)[nH]n1C(=O)c1c(F)cccc1F,1.8%
7,CCOc1ccc(-c2cc(C(=O)N/N=C/c3ccc(O)cc3)c3ccccc3n2)cc1,-15.6%
8,O=C(Nc1nnc(SCc2ccccc2Cl)s1)c1cccc([N+](=O)[O-])c1,-35.3%
9,Cc1ccc(NC(=O)C(c2ccccc2)N2CCN(C(=O)c3ccco3)CC2)cc1 (stereo not given),19.2%
10,COc1cc(NC(=O)c2[nH]cnc2C(N)=O)cc(C(=O)Nc2cccc(C(F)(F)F)c2)c1,-61.7% (active)
11,CCN(CC(=O)Nc1ccccc1C(F)(F)F)C(=O)C1CCN(C(=O)Nc2ccccc2)CC1,-2.1%
12,O=C(NC1=CC(=O)c2ccccc2C1=O)c1ccccc1,-97.9% (active)
13,CSc1cccc(NC(=O)CN2C(=O)COc3ccc(S(=O)(=O)N4CCOCC4)cc32)c1,6.5%
14,COc1ccc(C2CC(=O)C=C(NCC3CCCO3)C2)cc1 (stereo not given),0%
15,Cc1ccc2nc(-c3ccc(Br)cc3)cn2c1,-30%
16,O=C(CNC(=O)c1cc(S(=O)(=O)N2CCOCC2)ccc1N1CCCC1)Nc1ccc(F)c(F)c1,8%
17,CN(C(=O)Nc1ccc(Cl)cc1)n1cnc2ccccc2c1=O,6.1%
18,COc1ccccc1CNC(=O)COC(=O)c1sc(C)nc1C,5.6%
19,O=[N+]([O-])/C=C1\CCCCCN1,-1.7%
20,CN(CC(=O)NCCc1ccccn1)S(=O)(=O)c1ccc(Cl)cc1,10.8%
21,O=C1CCCN1C(=O)COc1ccc([N+](=O)[O-])cc1,-6.8%
22,c1csc(CN2CCN(Cc3cccs3)C2c2cccs2)c1,0%
23,CC[C@]12c3[nH]c4cc(CCC(=O)N(C)C)ccc4c3CCN1C(=O)[C@@H](CC(=O)NCCCn1ccnc1)C[C@@H]2C(=O)N1CCN(C(=O)C2CC2)CC1,0.6%

row,SMILES,activity change (cytotoxicity)
1,CCCNC(=O)c1c(Cl)cnn1-c1ccc(C)cc1,8.9%
2,Cc1ccccc1C(CC(=O)c1cccs1)C(C#N)C#N (stereo not given),-51.2% (active)
3,Cc1ccc2c(c1)N(CC(=O)N1CCC(O)CC1)C(=O)CO2,7.7%
4,COc1ccc(C)cc1NC(=O)CCCN1C(=O)NC(C)(C)C1=O,9.3%
5,O=C(Nc1cccc2ccccc12)c1[nH]c(-c2ccccc2)c2c1C(=O)N(C1CC1)C2=O,-52.9% (active)
6,CC(C)(C)c1nc2ccccc2c(=O)n1N1C(=O)c2ccccc2C1=O,-12.6%
7,O=C1CN(C(=O)c2ccccc2F)C(c2ccc(F)cc2)c2cc(F)ccc2N1 (stereo not given),11.6%
8,Cc1c2cn[nH]c(=O)c2c(C)n1Cc1ccc(F)cc1,-2.2%
9,Oc1ccc(Br)cc1/C=N/Nc1ccccn1,-94.7% (active)
10,O=c1c2ccccc2ncn1CCCCOc1ccccc1F,5.1%
11,COc1ccc(NC(=O)COC(=O)C2COc3ccccc3O2)cc1 (stereo not given),12.9%
12,Cc1ccc(-c2cn3cc(C)ccc3n2)cc1,-61.7% (active)
13,Cc1ccc(C=O)c([B-](F)(F)F)c1,7.5%
14,CCCOc1ccc(C(=O)C(CCC(CNCC)C(=O)c2ccc(OCCC)cc2)CNCC)cc1 (stereo not given),-58.6% (active)
15,O=C(O)Cc1ccc(NCc2ccccc2Cl)cc1,7.8%
16,COc1cccc(NC(=S)N(Cc2ccc(C)cc2)Cc2ccccn2)c1,2.6%
17,CC(C)N(Cc1nc(-c2ccc3c(c2)OCO3)no1)CC1CCC(=O)N1 (stereo not given),7.7%
18,Cc1cc(NC(=O)CSc2nc(C(C)C)nc3sc4c(c23)CCC(C)C4)no1 (stereo not given),-1.3%
19,CCCNC(=O)CCn1cc(-c2ccc(OC)cc2)nc1CCN,2.3%
20,O=C(COC(=O)c1ccccc1NC(=O)c1ccco1)Nc1ccc2c(c1)OC(F)(F)O2,-4.2%
21,Cn1c(-c2ccco2)nc2cc3ccccc3cc21,-57.4% (active)
